Data reported in ChEMBL document CHEMBL3988442, “University of Dundee, Small-Polar-MMV Screening Library” (2021).
The campaign covered roughly 48,000 compounds. About 13,000 (27%) showed an effect of 50% or more. Some of the results follow.

test system: Wolbachia pipientis; test: Anti-Wolbachia Cell-Based Screen; assay type: functional; set-up: scale not given: in the data most compounds retested in dose-response had high values; conditions: 5 µM

Row | Structure (SMILES) | Percent Effect [%]
1 | Cc1ccc(CN2CCOC3(COCCN(Cc4ccncc4)C3)C2)o1.O=C(O)C(F)(F)F.O=C(O)C(F)(F)F.O=C(O)C(F)(F)F (centres undefined) | -16.88
2 | Cc1sc2nc(CCN)nc(N3CCC(N4CCCC4)CC3)c2c1C | -8.408
3 | CNC(=O)c1cc2c(nc1N(C)C)CCN(c1ncc(F)cn1)CC2.O=C(O)C(F)(F)F | 86.67
4 | CCCSCC(=O)N1CCCC2(CCC(=O)N(CCc3c[nH]cn3)C2)C1 (centres undefined) | 0.3412
5 | O=C(Cn1cc(C(=O)O)ccc1=O)Nc1ccc(Cl)cc1F | 21.2
6 | O=C(c1ccncc1)N1CCCn2nnc(Cn3cccn3)c2C1 | 4.632
7 | CCNc1cc2c(nn1)CCN(C(=O)C1Cc3ccccc3S1)C2 (centres undefined) | -4.507
8 | CCOc1cc(C(=O)N2CCCC(n3nc(C)nc3C)C2)ccn1 (centres undefined) | 108.5
9 | CS(=O)(=O)Cc1ccc(Cl)cc1NCc1ccccc1F | -2.816
10 | Cn1cc(CNC2CCc3c(ccc(=O)n3Cc3cccnc3)C2)cn1.O=C(O)C(F)(F)F.O=C(O)C(F)(F)F (centres undefined) | 105.5
11 | CN(Cc1ccco1)C(=O)C1=NN(C)C(=O)CC1 | 140.7
12 | COc1cccc(C(=O)N2CCN(C(=O)CCCn3ccnc3)CC2)c1 | -1.45
13 | Cc1nc(C)n(C2CCCN(C(=O)Cc3n[nH]c4ccccc34)C2)n1 (centres undefined) | -3.08
14 | COc1ccc(-c2noc(C3=NN(C)C(=O)CC3)n2)cc1OC | -3.216
15 | COc1ccc(CCNC(=O)C2CC2)c(Cl)c1 | -15.6
16 | O=C(O)C(F)(F)F.O=S(=O)(c1cccs1)N1CCCn2nnc(CN3CCCCC3)c2C1 | -14.53
17 | O=C(NCC1(O)CCSC1)c1cccc(-n2cccn2)c1 (centres undefined) | 105.6
18 | CCc1nc(CN(C)C(=O)NC(C)c2cccc(NC(C)=O)c2)cs1 (centres undefined) | 4.996
19 | Cn1cc(-c2c(C#N)c(N)nc3c2CCc2[nH]ccc2-3)cc1C#N | -2.103
20 | O=c1n(CCNCc2ccc3ccccc3c2)nc2ccccn12 | 96.37
21 | O=C(NCC(F)(F)F)C(c1cccnc1)N1CCOCC1 (centres undefined) | -10.65
22 | CN1CCC(N(C)C(=O)c2cnn(-c3cc(F)ccc3F)c2N)CC1 | 123.1
23 | Cn1ncc2ccc(C3CCCN(C(=O)Cc4cccs4)C3)nc21 (centres undefined) | 73.59

Row | Structure (SMILES) | Percent Effect [%]
24 | CCN(Cc1nc2c(cnn2C)c(=O)[nH]1)Cc1ccco1 | 83.36
25 | Cn1ccnc1CN1CCc2ncnc(N3CCCC3)c2CC1.O=C(O)C(F)(F)F | 15.66
26 | CC(C)c1nc(CN2CCCC2CN2CCCC2)cs1 (centres undefined) | 11.4
27 | CCC(=O)N1CC[C@H](O)[C@@H]1Cc1ccccc1 | 99.45
28 | CCc1ncc2c(n1)CN(CC(=O)Nc1ccc(Cl)cn1)CC2 | -11.22
29 | CC(c1cccc(-c2nccn2CCc2cn[nH]c2)c1)N(C)C (centres undefined) | 8.832
30 | Cc1nc(COC(=O)c2cccc3c2OCCO3)no1 | 110.5
31 | CCS(=O)(=O)N1C[C@@H]2CN(Cc3cccs3)CCO[C@@H]2C1.O=C(O)C(F)(F)F | 3.582
32 | CC(C)C(=O)NC1CCN(CCO)CC1 | -14.55
33 | CCc1ncc2c(n1)CN(CC(O)COc1ccc(C#N)cc1)CC2 (centres undefined) | -19.89
34 | Cc1ccc(CN(C(=O)c2cccc(NC(N)=O)c2)C2CC2)o1 | -0.2723
35 | CN1C(=O)CC(C(=O)O)C12CCN(Cc1cc(F)ccc1Cl)CC2 (centres undefined) | -13.17
36 | CCN1CC2(CCC1=O)CCN(c1ccc(C(C)=O)cn1)CC2 | 0.06704
37 | Cc1nc(CN2CCc3ncnc(-c4cccnc4)c3CC2)cs1.O=C(O)C(F)(F)F.O=C(O)C(F)(F)F | 101.9
38 | Cc1ccc(C)c(S(=O)(=O)NC(=O)COc2cccc(C#N)c2)c1 | 12.25
39 | CCc1nccn1-c1cncc(C2CCCN2CC(=O)N2CCCC2)n1 (centres undefined) | 115.3
40 | CN(Cc1nc2c(cnn2C)c(=O)[nH]1)Cc1ccco1 | 90.92
41 | CC(O)CN1CCN(C(=O)CN(C)c2cnccn2)CC1 (centres undefined) | -17.8
42 | Cc1csc([C@@H]2C[C@@H]3CCN(C(=O)c4cnccn4)C[C@H]3O2)n1 | -0.1445
43 | CS(=O)(=O)N1CCN(C(=O)c2cccc(Cl)c2)CC2(CNC(=O)C2)C1 (centres undefined) | 2.79
44 | COc1ccc2c(C)nc(N3C[C@@H](C)O[C@@H](C)C3)nc2c1 | -4.468
45 | COc1cc(C)ccc1C(=O)N1CCC2(CCC(=O)N(C(C)C)C2)CC1 | -6.21
46 | Fc1ccc(NC2CCCN(Cc3ccncc3)C2)cc1 (centres undefined) | 7.502

Row | Structure (SMILES) | Percent Effect [%]
47 | O=S1(=O)CCC(S(=O)(=O)c2cccc(S(=O)(=O)N3CCOCC3)c2)C1 (centres undefined) | 94.82
48 | O=C1CC(c2ccsc2)c2snc(C(=O)O)c2N1 (centres undefined) | -3.117
49 | Cc1nn(-c2ccccc2)c(C)c1-c1ccnc(N2CCCNCC2)n1 | 14.93
50 | CSc1nccc(NCc2cc3n(n2)CCCN(S(C)(=O)=O)C3)n1 | 18.18
51 | O=C(c1[nH]nc(C2CC2)c1Cl)N1CCN(C2CC2)CC1 | -10.68
52 | O=C(CCc1nccs1)N1CCCC(N2CCNC2=O)C1 (centres undefined) | -19.11
53 | Cc1ccc([C@@H]2CN(C(=O)c3cc(C)n[nH]3)C[C@H]2NC(=O)C2CC2)cc1 | 4.814
54 | CC(C)C(=O)N1CCN(c2cc(N(C)C)cnn2)CC1 | 9.778
55 | O=C(CN1CCN(c2ccc3nncn3n2)CC1)NC1CCCC1 | 0.9347
56 | COc1ccc(CNc2nncs2)cc1F | -12.2
57 | CC(C)(C)n1cc(C#N)cc1NC(=O)CCS(=O)(=O)C1CCCC1 | -10.01
58 | CN(Cc1cncnc1)[C@H]1CN(C(=O)c2ccc[nH]2)[C@@H]2CCCO[C@@H]21 | 103.1
59 | O=C(Cc1cccs1)N1C[C@@H]2COC[C@]2(COc2cccnc2)C1 | 7.396
60 | CCOc1ccc(NC(=O)c2cc(C)c(C)o2)cc1CO | -26.64
61 | CCc1noc(CN2CCCC2C(=O)OCc2ccccc2)n1 (centres undefined) | 6.169
62 | COc1ccc(S(=O)(=O)NCCC(O)c2cccs2)c(C)c1 (centres undefined) | -2.091
63 | Cc1nc(C)n(CC2CN(Cc3cccc(C(N)=O)c3)CCO2)n1 (centres undefined) | -4.426
64 | Cc1cc2n(n1)CC(CNCc1cnn(C)c1)CN2 (centres undefined) | -3.792
65 | CCNC(=O)N1CCC(NC(=O)NCCc2cccc(C)c2)C1 (centres undefined) | -4.75
66 | COCc1noc(CCNC(=O)c2cc(C)c(C)[nH]c2=O)n1 | 20.99
67 | O=C(C1CCCO1)N1CCc2onc(-c3ccc(Cl)cc3)c2C1 (centres undefined) | 0.5907
68 | CN(C)c1nccc(-c2cnc(N(C)C)[nH]c2=O)n1 | 117.9
69 | CN1CCOC(CNCc2coc(-c3cccc(F)c3)n2)C1 (centres undefined) | 69.38
